Screens from PubChem.
Hits are enriched below; roughly 4.1% of the tested compounds scored in any of these assays.
AmpC inh no detg: AmpC beta-lactamase inhibition without detergent. P00811. AmpC nitrocefin hydrolysis, absorbance 480 nm, 0.0001% Triton. Potency, µM (highest dose often 57.1 µM), for inactives: at the highest dose activity change, negative = inhibition, usual class: inhibitors. 0.52% of 330,000 active;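 also: plate controls were no compound for no effect and no enzyme for full effect; nearly all actives have a fitted effect of over 20% in size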
Target sequence (P00811 whole entry, looked up): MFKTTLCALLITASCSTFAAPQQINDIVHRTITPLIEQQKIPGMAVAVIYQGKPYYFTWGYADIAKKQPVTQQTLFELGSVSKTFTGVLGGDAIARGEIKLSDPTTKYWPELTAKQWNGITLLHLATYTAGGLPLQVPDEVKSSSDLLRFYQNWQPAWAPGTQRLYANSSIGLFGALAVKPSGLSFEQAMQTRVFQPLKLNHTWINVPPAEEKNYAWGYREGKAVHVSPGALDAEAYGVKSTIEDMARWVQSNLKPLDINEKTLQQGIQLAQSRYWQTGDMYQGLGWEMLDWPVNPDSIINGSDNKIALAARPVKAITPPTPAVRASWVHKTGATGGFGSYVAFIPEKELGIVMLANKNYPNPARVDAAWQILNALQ
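AmpC (5.3 nM in the dispensed reagent) in 20 mM phosphate pH 7.0 with 0.01% (detergent screen) or 0.0001% Triton X-100 was preincubated with compounds for 15 min at room temperature. Nitrocefin was then added from an 800 uM solution, and hydrolysis was followed at 480 nm.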
AMA1 RON2 block: inhibitors of Plasmodium falciparum AMA1-RON2 interaction; AlphaScreen AMA1-biotinylated RON2 peptide binding; Potency, µM (top dose mostly 58.2 µM), for the others: at the top dose activity change, negative = inhibition, usual class: inhibitors; 0.2% of 360,000 active;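 also: 0% = vehicle wells and -100% = peptide control; nearly all actives have a fitted effect of over 45% in size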
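AMA1 (3D7) with his tag at 25 nM final met compounds first, then biotinylated RON2 peptide at 25 nM; detection used donor plus acceptor beads, 10 µg/mL apiece, read by AlphaScreen after 30 min at room temperature.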
FMDV inh: antivirals against foot and mouth disease virus. FMDV antiviral cell-based qHTS. AID 1159524. 1.2% of 410,000 active. Potency, µM (top dose mostly 57.9 µM), inactives show at the top dose activity change, negative = inhibition, hits mostly inhibitors; calls by dose curve; tested in HEK293T cells; also: read-out not given here; nearly all actives have a fitted effect of over 45% in size
Sm TGR block: inhibitors of Schistosoma mansoni thioredoxin glutathione reductase; Q962Y6; purified TGR, DTNB reduction, TNB absorbance 405 nm; Potency, µM (doses to about 114 µM), inactives show top-dose activity change, negative = inhibition, most hits filed as inhibitors; 3% of 360,000 active; AID 485364; also: nearly all actives have a fitted effect of over 60% in size
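Kinetic colorimetric format: TGR-catalysed, NADPH-driven DTNB reduction monitored via TNB absorbance. Enzyme dispensed at 20 nM; compound exposure 15 min at room temperature before reaction start.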
AmpC detergent: inhibitors of E. coli AmpC beta-lactamase with detergent | AmpC hydrolysis of nitrocefin, absorbance 480 nm, 0.01% Triton | AID 485294 | P00811 | Potency, µM (doses to about 114 µM), for inactives: at the top dose activity change, negative = inhibition, usual class: inhibitors | 0.041% of 370,000 active;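 also: 0% = no-compound wells and -100% = no-enzyme wells; nearly all actives have a fitted effect of over 25% in size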
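20 mM phosphate pH 7.0 + 0.01% (detergent screen) or 0.0001% Triton X-100; 5.3 nM AmpC reagent; cpd preinc 15 min RT; nitrocefin (800 uM stock) to start; A480 q20 s × 4 min; Activity was normalised to no-enzyme and no-compound control wells.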
* hit, by the source's call; u = inconclusive; x = not tested or not shown; [ ] = dose if it differs, or a comment. Unless noted, calls follow the shape of the dose curve; as a rule, active = well fitted curve in the direction sought with a large enough effect; inconclusive = small, poorly fitted or top-dose-only effect, or another doubt; inactive = no such curve, though single readings can be large; an effect the other way counts as inactive or inconclusive. Unless noted, % is scaled to controls: 0 for no effect and ±100 for the full control effect; potency is read from the fitted curve at half-maximal effect.

SMILES | AmpC inh no detg | AMA1 RON2 block | FMDV inh | Sm TGR block | AmpC detergent
CCNC(=S)NNC(=O)c1cc(-c2ccc(OC)cc2)nc2ccccc12 | -36% | 89% | 11µM* | 4% | u
COc1cc(-c2cnc3ccccc3c2)cc2c1OCCN(C(=O)Cn1nccc1C)C2 | x | x | -10% | x | x
Cc1ccc(C(=O)N2CCN(c3cccc(Cl)c3)CC2)cc1-n1c(C)nc2cccnc21 | x | x | u | 6% | 18%
Cn1c(=O)[nH]c(=O)c2[nH]c(N(Cc3ccccc3)Cc3ccccc3)nc21 | -30% | 1% | 40µM* | -7% | u
Cc1ccc(S(=O)(=O)c2nc(S(=O)(=O)c3ccc(C)cc3)c(NCc3ccco3)s2)cc1 | -42% | 2% | 20% | -34% | u
O=C(NC1(C(F)(F)F)Oc2ccccc2O1)N1CCC2(CC1)OCCO2 | -13% | -4% | 7% | 18µM* | u
O=S(=O)(NCC(c1cccs1)S(=O)(=O)c1ccccc1)c1ccc(F)cc1 (stereo not drawn) | x | x | 35% | 0.5µM* | 4%
Cc1oc(-c2ccccc2NC(=O)C2CCC2)nc1CNC(=O)c1ccc(C#CC(C)(C)O)cc1 | x | x | 2% | x | x
CC(=O)Nc1ccccc1-c1ccccc1[N+](=O)[O-] | x | -11% | 13% | x | x
CC(O)c1nc2ccccc2n1Cc1ccccc1 (stereo not drawn) | 60% | 3% | 4% | 5.6µM* | -3%
CC(CCC(=O)O)C1CCC2C3CC[C@@H]4CCCC[C@@]4(C)C3CC[C@@]12C (stereo partly drawn) | x | x | -7% | x | x
CCOC(=O)CCCCN(Cc1ccccc1F)S(=O)(=O)c1ccc(F)c(C(=O)Nc2cc(Cl)cc(Cl)c2)c1 | x | x | -11% | 0% | -4%
COc1ccc(CNc2nc(-c3ccco3)nn2S(=O)(=O)c2ccc(Cl)cc2)cc1OC | x | x | -3% | u | 2%
O=[N+]([O-])C1=CC=C2C(=NC3(CCCCC3)N2O)C1=NCCc1ccccc1 | -13% | -22% | -24% | 45µM* | 6%
CC(=O)N1CCC2(CC1)CN(C(c1ccccc1)c1ccccc1)C2 | x | x | -2% | x | x
Cc1ccc2cc3c(N)nn(C(=O)c4cccc(F)c4)c3nc2c1 | x | x | -1% | -3% | 7%
O=C(c1cccs1)c1no[n+]([O-])c1C(=O)c1cccs1 | -15% | -4% | 16µM* | 0.1µM* | 0%
Cc1nc2nc(NC(=O)c3cccc(Cl)c3)[nH]n2c(=O)c1Cc1ccccc1 | x | x | -1% | -3% | -1%
Cc1cc(Br)ccc1NC(=O)CN1C(=O)C2CC=CCC2C1=O (stereo not drawn) | -22% | 7% | -7% | 13µM* | -10%
O=C(N/N=C/c1cccs1)c1cccc(NC(=O)c2ccc(Cl)cc2)c1 | -21% | x | x | -14% | -12%
COC(=O)c1ccccc1NC1=C/C(=N\S(=O)(=O)c2ccc(C(=O)O)cc2)c2ccccc2C1=O | -40% | u | u | 14µM* | -6%
Brc1ccc(-c2ccc(C3Nc4cccc5cccc(c45)N3)o2)cc1 | -17% | x | x | 35µM* | 1%
Cc1c(C(=O)N(C)c2cccc(C(F)(F)F)c2)sc2nc3n(c(=O)c12)CCCCC3 | x | x | -27% | 10µM* | 17%
COc1ccc2cc3cc(C(=O)N4CCN(Cc5ccc6c(c5)OCO6)CC4)oc3nc2c1 | 1% | u | 22µM* | 1% | 0%
O=C(Nc1ccccc1F)Nc1cccc2ccc(O)cc12 | -54% | -7% | 18% | 32µM* | 1%
SMILES | AmpC inh no detg | AMA1 RON2 block | FMDV inh | Sm TGR block | AmpC detergent
CN(C)S(=O)(=O)c1ccc2c(c1)N(CC(=O)NCc1ccc(F)cc1)C(=O)CS2 | x | x | -25% | 10% | 4%
O=C(CSc1nnc(-c2ccc(Cl)cc2)o1)Nc1ccc(F)cc1 | x | x | 0% | 1% | 17%
COc1ccc(C(=O)CN2C(=O)N(c3ccc(C(C)=O)cc3)S(=O)(=O)c3ccccc32)cc1 | x | x | -10% | -27% | 9%
Cn1c(=O)oc2cc(S(=O)(=O)N3CCC(C(=O)N4CCN(c5cccc(Cl)c5)CC4)CC3)ccc21 | x | x | u | -8% | -6%
O=C(Nc1cc(N2CCOCC2)ncn1)NC1(C(F)(F)F)Oc2ccccc2O1 | -6% | -1% | -28% | 13µM* | 0%
Cc1ccc(-n2nnc(-c3nc(-c4cccs4)no3)c2N)cc1C | x | x | 31% | -10% | 2%
CSCC[C@H](NC(=O)C1CCN(S(=O)(=O)c2ccc(C)cc2)CC1)C(=O)NCc1ccco1 | -1% | -10% | 0% | 45µM* | -12%
COc1ccc(C)cc1NS(=O)(=O)c1c(C(=O)N2CCCCCC2)c(C)n(C)c1C | x | x | 61% | 5.6µM* | -5%
CCOc1cc2c(cc1OCC)C(CC(=O)O)N(C(=O)Nc1ccccc1C(F)(F)F)CC2 (stereo not drawn) | x | x | 1% | 0% | 1%
O=C(CSc1nnc(-c2ccc(O)cc2)n1Cc1ccco1)c1cccs1 | -27% | -9% | -23% | 25µM* | 0%
O=C(NC(=S)Nc1cnc2ccccc2c1)c1ccccc1 | -35% | 54% | 71% | u | -2%
CCn1nc(C)cc1C(=O)OCC(=O)c1ccc(Cl)cc1 | 10% | -11% | -1% | 0% | -10%
Cc1cc(C)cc(OCC(=O)Nc2nc3c(s2)CC(C(C)(C)C)CC3)c1 (stereo not drawn) | x | x | -26% | 7% | 2%
Cc1ccc2nc(NC3=NC4(CCCC4)C4=C(CCCC4=O)N3)oc2c1 | x | x | 40µM* | x | x
O=C(O)C1CCN(C(=O)c2ccccc2Cl)CC1 | -18% | 13% | -15% | -1% | 4%
CCc1c2c(nc3ccc(OC(=O)N4CCC(N5CCCCC5)CC4)cc13)-c1cc3c(c(=O)n1C2)COC(=O)C3(O)CC (stereo not drawn) | x | x | -8% | x | x
CCOC(=O)N1CCN(C(=O)c2ccc(CS(=O)(=O)c3ccccc3OC)o2)CC1 | 11% | 0% | -19% | 0% | 2%
Cc1ccc(NC(=O)CN2C(=O)C(C)(C)c3cc(S(=O)(=O)N4CCCCC4)ccc32)c(Br)c1 | x | x | 62% | 0% | 8%
Cc1ccc(S(=O)(=O)NC2OC(=O)C(Cl)=C2Cl)cc1 (stereo not drawn) | -27% | 40% | u | 2.8µM* | 1%
CC(NC(=O)c1cccnc1)c1nnc2n1CCN(Cc1ccc(-c3ccccc3)cc1)CC2 (stereo not drawn) | x | x | -10% | x | x
CCN1C=C(Cc2ccc(F)cc2)C2=C(C1)C(c1ccc(F)cc1)C(C#N)=C(N)O2 (stereo not drawn) | -7% | -23% | u | u | -8%
